# Laboratory results taken from PubChem BioAssay (Tox21).
# Results filed as inconclusive are left out. Values without a mark were called inactive. Calls follow the shape of the dose curve; as a rule, active = well fitted activation curve with a large enough effect in the repeat runs; inconclusive = weak or mixed curves; inactive = flat fitted curve, though single readings scatter.
# Test: A CellTox Green Cytotoxicity Assay to monitor cytotoxicity in HEK293 cells - 16 hour (AID 1224888); also: nearly all actives have a fitted effect of over 35% in size
# Details: CellTox Green fluorescence, stronger effect = higher value; series mostly up to 76.8 µM; activity change: at the top concentration
# Excerpt: National Center for Advancing Translational Sciences [NCATS]
# NIH Chemical Genomics Center [NCGC]
# U.S. Environmental Protection Agency [EPA]
# National Institutes of Environmental Health Sciences [NIEHS]
# National Toxicology Program [NTP]
# Cell-based models are critical for drug discovery. Determining the natural cytotoxic effects resulting from test compounds is an essential research activity. A CellTox Green Cytotoxicity Assay to monitor cytotoxicity in real time of continues cell culture during 40 hours of the compound treatment was used to screen Tox21 10K library compounds in Hek293 cells. CellTox Green Cytotoxicity Assay is a nonlytic, homogeneous, biofluorescent method to measure cytotoxicity in cell culture after experimental manipulation. The assay system uses a proprietary asymmetric cyanine dye that is excluded from viable cells but preferentially stains the dead cell's DNA. […] Viable cells produce no appreciable increases in fluorescence. Therefore, the fluorescence signal produced by the binding interaction with dead cell DNA is proportional to cytotoxicity.
# The mixture of Hek293 cell suspension and reagents were dispensed at 600cells/6 ul/well in 1536-well tissue culture treated black solid bottom plates using a Multidrop dispenser. After the assay plates were incubated at a 37 C/5% CO2 incubator for 5 hours, 23 nL of compounds dissolved in DMSO, positive and negative controls was transferred to the assay plate by a pintool work station. The plates were incubated at 37 C for 40 hours. The fluorescence intensity were measured at 0h, 8h, 16h, 24h, 32h and 40h time points using ViewLux plate reader during compound treatment.
# % is scaled to controls: 0 for no effect and ±100 for the full control effect.
row,Structure (SMILES),activity change
1,Brc1ccc(-c2ccccc2)cc1,-1.46%
2,CNC(=O)[C@H]1O[C@@H](n2cnc3c(NCc4cc(Cl)ccc4OCc4cc(C)no4)ncnc32)[C@H](O)[C@@H]1N,-4.52%
3,CCCCC(CC)COCCO (stereo not given),-4.2%
4,C[C@H](CCC(=O)O)[C@H]1CC[C@H]2[C@@H]3C(=O)C[C@@H]4CC(=O)CC[C@]4(C)[C@H]3CC(=O)[C@]12C,-8.56% [at 35.3 µM]
5,CC(C)NCC(O)COc1cccc2[nH]ccc12 (stereo not given),-0.788% [at 35.3 µM]
6,COC(=O)CCc1ccc(OCC(O)CNC(C)C)cc1 (stereo not given),-18.2% [at 35.3 µM]
7,CC(=O)N[C@@H](CCC(=O)O)C(=O)O,-2.44% [at 35.3 µM]
8,CC(C)C(=O)OCc1cccc(OC(=O)[C@@H]2N3C(=O)[C@@H](NC(=O)Cc4ccccc4)[C@H]3SC2(C)C)c1,-7.21% [at 35.3 µM]
9,O=C(O)C(=O)Cc1ccccc1,-1.47%
10,NCCN1CCOCC1,-1.03%
11,CCC(C)NC(N)=O (stereo not given),-0.0716%
12,CCCCCCOc1ccccc1C(N)=O,13.4% [at 35.3 µM]
13,CCCC(=O)C(C)=O,-9.56%
14,CCN(CC)CC(=O)Nc1c(C)cccc1C,-9.28% [at 35.3 µM]
15,On1nnc2ccccc21,0.559%
16,CCOCCOC(=O)/C=C/c1ccc(OC)cc1,-16.5% [at 35.3 µM]
17,COc1nccnc1NS(=O)(=O)c1ccc(N)cc1,-0.724% [at 35.3 µM]
18,CC(C)N(c1ccccc1)C(C)C,-8.67%
19,CCOc1cc(NC(C)=O)ccc1C(=O)OC,4.63% [at 35.3 µM]
20,Cc1cc2cc3c(C)cc(=O)oc3c(C)c2o1,2.31% [at 35.3 µM]

row,Structure (SMILES),activity change
1,O=C(O)c1cc(Cl)cc([N+](=O)[O-])c1Cl,-0.875%
2,N#Cc1ccc(C(=O)O)cc1,-4.39%
3,CC(=O)Nc1ccc(S(=O)(=O)Nc2ccc([N+](=O)[O-])cc2)cc1,-0.13% [at 35.3 µM]
4,O=C(O)Cc1ccc(Cl)cc1Cl,10.1%
5,CCCN1C[C@H](CSC)C[C@@H]2c3cccc4[nH]cc(c34)C[C@H]21,-1.15% [at 35.3 µM]
6,COC(=O)CCCCCCCC(=O)OC,-7.99%
7,CC(=O)OC(C)OC(=O)C(C)c1ccc(-c2ccccc2)c(F)c1 (stereo not given),-3.68% [at 35.3 µM]
8,COP(=O)(OC)OC(c1ccc(Cl)cc1)P(=O)(OC)OC (stereo not given),3% [at 35.3 µM]
9,O=C1CCCC(=O)O1,-14.6%
10,CCCC/C=C\CCCCCCCCCC=O,-6.33%
11,CCOC(=O)c1ccc(OC(=O)CCCCCN=C(N)N)cc1,-9.03% [at 35.3 µM]
12,C=C(C)C(=O)OCCOP(=O)(O)OCCOC(=O)C(=C)C,-0.425%
13,CN1CCN(CC(=O)N2c3ccccc3C(=O)Nc3cccnc32)CC1,-1.08% [at 6.97 µM]
14,CN1C(C)(C)CCCC1(C)C,1.38% [at 35.3 µM]
15,CCCCCCCCC1CCC(=O)O1 (stereo not given),8.38%
16,Cc1c(I)c(=O)n(-c2ccccc2)n1C,13.9% [at 35.3 µM]
17,CCCCCCCCC(=O)Cl,2.47%
18,O=C(CS(=O)Cc1ccco1)NC/C=C\COc1cc(CN2CCCCC2)ccn1 (stereo not given),0.106% [at 35.3 µM]
19,Cc1ccccc1OCC(O)CO (stereo not given),-1.11% [at 35.3 µM]
20,Nc1ccc2cc(S(=O)(=O)O)cc(O)c2c1,-9.19%
